{
  "source": "PubChem BioAssay AID1076",
  "about": "(NMMLSC, 2008)",
  "note": "Active and inactive are the calls of the source.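 How the source made its calls: active means cell event count below 40, meaning activity score above 60 where score is 100 minus count; inactive means the rest.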",
  "data": [
    {"assay": "LNCaP cell loss by flow event count, confirmation, cytotoxicity control for prostate differentiation activator project, single point (AID 1076);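 further: counts scatter-gated live cells after medium removal discards detached dead cells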", "settings": "flow cytometry event count, 4 d, at 100 µM, stronger effect = lower value", "values": [
      {"molecule": "CCOC(=O)N1CCC(NC(=O)c2cc3c(-c4ccc(Cl)cc4)nn(C)c3s2)CC1", "cell event count": "342 (inactive)"},
      {"molecule": "CCn1c(=O)cc(SCC(=O)NCCN2CCN(Cc3ccccc3)CC2)c2ccccc21", "cell event count": "228 (inactive)"},
      {"molecule": "COc1ccc(-c2cc(C(=O)NCc3ccc(Cl)cc3)no2)cc1OC", "cell event count": "172 (inactive)"},
      {"molecule": "C=CCn1c(=N)n(CC(O)COc2ccccc2OC)c2ccccc21", "note": "(stereo unspecified)", "cell event count": "29 (inactive)"},
      {"molecule": "COc1ccc(CCNC(=O)C2CCN(Cc3nc(-c4cccc(Cl)c4)oc3C)CC2)cc1OC", "cell event count": "85 (inactive)"},
      {"molecule": "Cc1oc(-c2cccc(Cl)c2)nc1CN1CCCC(C(=O)NCCCN2CCOCC2)C1", "note": "(stereo unspecified)", "cell event count": "22 (inactive)"},
      {"molecule": "CCN(CCNC(=O)C1CCN(Cc2nc(-c3cccc(Cl)c3)oc2C)CC1)c1ccccc1", "cell event count": "3 (active)"},
      {"molecule": "CCc1cc(C)cc(OCCNC(=O)c2ncn[nH]2)c1", "cell event count": "171 (inactive)"},
      {"molecule": "O=C(NCCCN1CCN(c2ccccc2F)CC1)C1CCC(=O)N1C1CCCCC1", "note": "(stereo unspecified)", "cell event count": "388 (inactive)"},
      {"molecule": "Cc1oc(-c2cccc(Cl)c2)nc1CN1CCCC(C(=O)NC(C)c2ccc3c(c2)OCCO3)C1", "note": "(stereo unspecified)", "cell event count": "9 (inactive)"},
      {"molecule": "CN1CCN(CCCNC(=O)c2cc3c(-c4ccc(Cl)cc4)nn(C)c3s2)CC1", "cell event count": "7 (inactive)"},
      {"molecule": "COc1ccc(OC)c(N=Cc2c(O)[nH]c3ccccc23)c1", "cell event count": "207 (inactive)"},
      {"molecule": "c1ccc(OCCCn2nnc(-c3cccnc3)n2)cc1", "cell event count": "123 (inactive)"},
      {"molecule": "N#CC1=C(N)OC2=C(C(=O)CCC2)C1c1ccc(OC(=O)N2CCOCC2)cc1", "note": "(stereo unspecified)", "cell event count": "293 (inactive)"},
      {"molecule": "Cc1ccnc(NC(=O)CCC(=O)N(CC(=O)NC2CCCCC2)c2cccc(C)c2C)c1", "cell event count": "27 (inactive)"},
      {"molecule": "Cc1ccc(Cn2c(C(=O)NCCCN3CCOCC3)cc3sccc32)cc1", "cell event count": "279 (inactive)"},
      {"molecule": "COc1ccc(OC)c(CNC(=O)CCNC(=O)Cn2ccc3ccccc3c2=O)c1", "cell event count": "63 (inactive)"},
      {"molecule": "Cc1cc(=O)oc(C)c1C(=O)NCCCN1CCN(c2ccc(F)cc2)CC1", "cell event count": "236 (inactive)"},
      {"molecule": "Cc1oc(-c2cccc(Cl)c2)nc1CN1CCCC(C(=O)NCc2ccco2)C1", "note": "(stereo unspecified)", "cell event count": "10 (inactive)"},
      {"molecule": "CCc1ccc(-c2nc(CN3CCC(C(=O)N4CCN(c5ccccc5)CC4)CC3)c(C)o2)cc1", "cell event count": "9 (inactive)"},
      {"molecule": "Cc1oc(-c2ccccc2F)nc1CN1CCC(C(=O)NCc2cccs2)CC1", "cell event count": "107 (inactive)"},
      {"molecule": "CS(=O)(=O)c1nc(-c2cccs2)cc(C(F)(F)F)n1", "cell event count": "53 (inactive)"},
      {"molecule": "Cc1oc(-c2cccc(Cl)c2)nc1CN1CCC(C(=O)NCc2ccco2)CC1", "cell event count": "100 (inactive)"},
      {"molecule": "COc1ccc2nc3oc(C(=O)NCc4cccs4)cc3cc2c1", "cell event count": "307 (inactive)"},
      {"molecule": "Cc1oc(-c2ccccc2F)nc1CN1CCC(C(=O)NCCC2=CCCCC2)CC1", "cell event count": "17 (inactive)"},
      {"molecule": "O=S1(=O)C=C(Sc2nc3ccccc3s2)c2ccccc21", "cell event count": "39 (active)"},
      {"molecule": "COc1ccc(Nc2nc(N)nc(CN3CCC(Cc4ccccc4)CC3)n2)cc1", "cell event count": "6 (active)"},
      {"molecule": "CCOc1cccc(-c2nnc3n2N=C(c2cc(OC)ccc2OC)CS3)c1", "cell event count": "3 (inactive)"},
      {"molecule": "CN1CCN(c2oc(COc3ccc(-c4ccccc4)cc3)nc2C#N)CC1", "cell event count": "5 (inactive)"},
      {"molecule": "CCCCOc1ccccc1NC(=O)Cn1c(-c2nonc2N)nc2ccccc21", "cell event count": "99 (inactive)"},
      {"molecule": "CCOC(=O)C1=C(C)Nc2nc(SC)nn2C1c1ccc(C(=O)OC)cc1", "note": "(stereo unspecified)", "cell event count": "326 (inactive)"},
      {"molecule": "Cc1oc(-c2ccc(Cl)cc2)nc1CN1CCC(C(=O)NCCCN2CCOCC2)CC1", "cell event count": "12 (inactive)"},
      {"molecule": "O=C(NCCCN1CCN(c2ccccc2F)CC1)C1CCN(S(=O)(=O)N2CCOCC2)CC1", "cell event count": "156 (inactive)"},
      {"molecule": "Cc1ccc(-c2noc(CCC(=O)NC3CCN(Cc4ccccc4)CC3)n2)cc1", "cell event count": "9 (active)"},
      {"molecule": "COC(=O)c1cc(-c2ccccc2)sc1NC(=O)c1cc(C)on1", "cell event count": "10 (active)"},
      {"molecule": "Cn1c(C(=O)NCCCN2CCN(c3ccccc3F)CC2)cc2c(=O)n(C)c3ccccc3c21", "cell event count": "5 (inactive)"},
      {"molecule": "CCn1c(SCC(=O)Nc2ccccc2F)nc2c(c1=O)SC(C)C2", "note": "(stereo unspecified)", "cell event count": "75 (inactive)"},
      {"molecule": "O=C(CN1CCN(Cc2ccc3c(c2)OCO3)CC1)N1CCc2[nH]c3ccc(F)cc3c2C1", "cell event count": "24 (inactive)"}
    ]},
    {"assay": "LNCaP cell loss by flow event count, confirmation, cytotoxicity control for prostate differentiation activator project, single point (AID 1076);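 further: counts scatter-gated live cells after medium removal discards detached dead cells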", "settings": "flow cytometry event count, 4 d, event count, at 10 µM, stronger effect = lower value", "values": [
      {"molecule": "CCOC(=O)N1CCC(NC(=O)c2cc3c(-c4ccc(Cl)cc4)nn(C)c3s2)CC1", "cell event count": 118},
      {"molecule": "CCn1c(=O)cc(SCC(=O)NCCN2CCN(Cc3ccccc3)CC2)c2ccccc21", "cell event count": 356},
      {"molecule": "COc1ccc(-c2cc(C(=O)NCc3ccc(Cl)cc3)no2)cc1OC", "cell event count": 255},
      {"molecule": "C=CCn1c(=N)n(CC(O)COc2ccccc2OC)c2ccccc21", "note": "(stereo unspecified)", "cell event count": 94},
      {"molecule": "COc1ccc(CCNC(=O)C2CCN(Cc3nc(-c4cccc(Cl)c4)oc3C)CC2)cc1OC", "cell event count": 338},
      {"molecule": "Cc1oc(-c2cccc(Cl)c2)nc1CN1CCCC(C(=O)NCCCN2CCOCC2)C1", "note": "(stereo unspecified)", "cell event count": 220},
      {"molecule": "CCN(CCNC(=O)C1CCN(Cc2nc(-c3cccc(Cl)c3)oc2C)CC1)c1ccccc1", "cell event count": 83},
      {"molecule": "CCc1cc(C)cc(OCCNC(=O)c2ncn[nH]2)c1", "cell event count": 54},
      {"molecule": "O=C(NCCCN1CCN(c2ccccc2F)CC1)C1CCC(=O)N1C1CCCCC1", "note": "(stereo unspecified)", "cell event count": 282},
      {"molecule": "Cc1oc(-c2cccc(Cl)c2)nc1CN1CCCC(C(=O)NC(C)c2ccc3c(c2)OCCO3)C1", "note": "(stereo unspecified)", "cell event count": 136},
      {"molecule": "CN1CCN(CCCNC(=O)c2cc3c(-c4ccc(Cl)cc4)nn(C)c3s2)CC1", "cell event count": 146},
      {"molecule": "COc1ccc(OC)c(N=Cc2c(O)[nH]c3ccccc23)c1", "cell event count": 112},
      {"molecule": "c1ccc(OCCCn2nnc(-c3cccnc3)n2)cc1", "cell event count": 126},
      {"molecule": "N#CC1=C(N)OC2=C(C(=O)CCC2)C1c1ccc(OC(=O)N2CCOCC2)cc1", "note": "(stereo unspecified)", "cell event count": 223},
      {"molecule": "Cc1ccnc(NC(=O)CCC(=O)N(CC(=O)NC2CCCCC2)c2cccc(C)c2C)c1", "cell event count": 66},
      {"molecule": "Cc1ccc(Cn2c(C(=O)NCCCN3CCOCC3)cc3sccc32)cc1", "cell event count": 379},
      {"molecule": "COc1ccc(OC)c(CNC(=O)CCNC(=O)Cn2ccc3ccccc3c2=O)c1", "cell event count": 73},
      {"molecule": "Cc1cc(=O)oc(C)c1C(=O)NCCCN1CCN(c2ccc(F)cc2)CC1", "cell event count": 100},
      {"molecule": "Cc1oc(-c2cccc(Cl)c2)nc1CN1CCCC(C(=O)NCc2ccco2)C1", "note": "(stereo unspecified)", "cell event count": 146},
      {"molecule": "CCc1ccc(-c2nc(CN3CCC(C(=O)N4CCN(c5ccccc5)CC4)CC3)c(C)o2)cc1", "cell event count": 254},
      {"molecule": "Cc1oc(-c2ccccc2F)nc1CN1CCC(C(=O)NCc2cccs2)CC1", "cell event count": 214},
      {"molecule": "CS(=O)(=O)c1nc(-c2cccs2)cc(C(F)(F)F)n1", "cell event count": 61},
      {"molecule": "Cc1oc(-c2cccc(Cl)c2)nc1CN1CCC(C(=O)NCc2ccco2)CC1", "cell event count": 189},
      {"molecule": "COc1ccc2nc3oc(C(=O)NCc4cccs4)cc3cc2c1", "cell event count": 304},
      {"molecule": "Cc1oc(-c2ccccc2F)nc1CN1CCC(C(=O)NCCC2=CCCCC2)CC1", "cell event count": 402},
      {"molecule": "O=S1(=O)C=C(Sc2nc3ccccc3s2)c2ccccc21", "cell event count": 44},
      {"molecule": "COc1ccc(Nc2nc(N)nc(CN3CCC(Cc4ccccc4)CC3)n2)cc1", "cell event count": 7.5},
      {"molecule": "CCOc1cccc(-c2nnc3n2N=C(c2cc(OC)ccc2OC)CS3)c1", "cell event count": 136},
      {"molecule": "CN1CCN(c2oc(COc3ccc(-c4ccccc4)cc3)nc2C#N)CC1", "cell event count": 174},
      {"molecule": "CCCCOc1ccccc1NC(=O)Cn1c(-c2nonc2N)nc2ccccc21", "cell event count": 86.5},
      {"molecule": "CCOC(=O)C1=C(C)Nc2nc(SC)nn2C1c1ccc(C(=O)OC)cc1", "note": "(stereo unspecified)", "cell event count": 178},
      {"molecule": "Cc1oc(-c2ccc(Cl)cc2)nc1CN1CCC(C(=O)NCCCN2CCOCC2)CC1", "cell event count": 119},
      {"molecule": "O=C(NCCCN1CCN(c2ccccc2F)CC1)C1CCN(S(=O)(=O)N2CCOCC2)CC1", "cell event count": 108},
      {"molecule": "Cc1ccc(-c2noc(CCC(=O)NC3CCN(Cc4ccccc4)CC3)n2)cc1", "cell event count": 77.5},
      {"molecule": "COC(=O)c1cc(-c2ccccc2)sc1NC(=O)c1cc(C)on1", "cell event count": 42.5},
      {"molecule": "Cn1c(C(=O)NCCCN2CCN(c3ccccc3F)CC2)cc2c(=O)n(C)c3ccccc3c21", "cell event count": 170},
      {"molecule": "CCn1c(SCC(=O)Nc2ccccc2F)nc2c(c1=O)SC(C)C2", "note": "(stereo unspecified)", "cell event count": 70.5},
      {"molecule": "O=C(CN1CCN(Cc2ccc3c(c2)OCO3)CC1)N1CCc2[nH]c3ccc(F)cc3c2C1", "cell event count": 234}
    ]}
  ]
}
